# Data published in the supplement of paper PMC6555819.
# Test system: VDR:RXRa (NR concentration 270 nM, RXRa partner concentration 90 nM)
# Experiment: PBM binding z-score (relative to random genomic background probes); higher = stronger binding; sequences stand for … in GC…GCGATTGACAGCGTAGAATGAAGG
# Method: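 Protein-binding microarray (Agilent 4x180K custom design, double-stranded 60-nt probes: 5' GC cap, 34-nt variable region, 24-nt constant primer region; full probe sequence given). Purified or IVT nuclear receptor:RXRα heterodimers (3:1 NR:RXRα, mostly 270:90 nM) or homodimers were incubated for 1 h in PBS with 2% milk and no ligand, then detected with Alexa488 antibodies. Fluorescence from o1-orientation probes (~5 replicates averaged) was converted to z-scores against 500 random hg19 background probes. Variable regions are seed direct-repeat (DR0–DR5) sites, all their single-nucleotide variants and half-site ablations.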
row,Sequence,PBM binding z-score
1,CAGCCGAGGTCAGGGCCAGTATAGGAGGAACGTT,3.64
2,ATCTCTAGGTAATACTCAGTTCAGTGAAGAACGC,1.55
3,CCTACTGGGCCAAAAAGGTGATTGATGCCGATAA,-0.0906
4,TCTTGTAGATCAGCAGGTTAAAAAAGCTGGCCAA,0.495
5,ACTAGTAGGCCAAGTTTGGGTCACTCAAACAAAG,0.967
6,CGAACTAGGTCATTGACAGGCCAGTGAATAGTAA,1.88
7,TCATATAGGTAAATGCTATGTGAAAGTCCGATCT,0.852
8,TAGCCTAGGTCATGCAGGGGCCAGTATAGAAAGC,2.7
9,AGTCAAAGTTCAATAGGTAACGTAAGATTCAGCT,3.71
10,CATAGCAGGCCAATCTGGGTCACTCAAGGCTTGA,0.95
11,CAAATTAGGTCAAGAGGTCAAAGTCCGCTTCCCG,6.35
12,TCATATAGGTAAATGCTAGGTGATAGTCCGATCT,0.757
13,TAGCCTGGGTCATGCGGGCCAGTATAGTGTCGGC,3.07
14,CCGACTGGGGCGGAAAGGTTACCATACCATCCGG,1.02
15,TCGAGTTGGTCAAAGGTCACACACTCGAAATGCG,5.56
16,TCTAGCAGGCCTGAGGGTCACTCAAGAGGTACGG,1.9
17,TCTAGTTGCTCACGGAGGTCACACACGACGGGTA,3.64
18,ATACCAAGGTGATCGTGACGTCGTTGATACTAAC,0.156
19,CCTACTGGGCCATCTGGTCATTGATATCAACGTT,-0.267
20,ATCTCTAGGTAAAGATAGTTCGGTGAATGCAAAT,0.244

row,Sequence,PBM binding z-score
1,TAGCCTAGGTCATTGGGCCAGTAGAGTACGCATC,2.26
2,TCGAGTCGGTTACCAATGGGGCATTCAGCTTTCT,-0.384
3,AATACACGGTCACTAGGCCAGAGTAGGTACGAAT,0.248
4,GTACCAAGGTGAATAGGTCTTTGATGAGTAGGCG,0.495
5,TCTCGGAGGACACGAAGGTCTGAGCTTTCCAGAG,-0.323
6,CGTCCAAGGTCAAAGGAGGTCAGTGAAGACAGAT,6.53
7,ATCTATAGGTAAAGATAGTTCAGTGAATGCAAAT,1
8,GCTATTAGTTGAAAGGGAAACCGAATGATTCTCG,0.00748
9,TCTATTAGTTGCAGGGCAACCGACGAGTCCGTTT,0.743
10,CAAACTAGGTTACGAAAGGTCAAAGTCGAATGAC,5.53
11,CGTCCAAGGTCAGAGACGTCAGTGAATGCCGAGT,2.76
12,GCGACTGGGGCAAAGCAGGTTACTATAAGGTTGG,0.0986
13,TGAATGAGTTTATAAGATCAGGGAACGTTGCAAA,1.26
14,CCTCGGAGGCCAACAGGAGGTCAGAGCTGCCAGA,2.07
15,TCTAGCAGTCCAGAGGGTCACTCAAGAGGTACGG,1.69
16,CAAACTAGGTCAAGAGCTCAAAGTCCGCTTCCCG,1.29
17,TAGCCTAGGTAATTGGGCCAGTATAGTACGCATC,-0.627
18,TCTCGGCGGACACGAAGGTCAGAGCTTTCCAGAG,0.658
19,ATCTCTAGGTAAAATTCAGTGAAAGATCGATAGA,0.35
20,GCGACTGTGGCAAAGCAGGTTACCATAAGGTTGG,-0.352
